Data from PubChem BioAssay AID1159580 (chemical genetic matrix, 2015).
The campaign covered roughly 5,500 compounds. About 2,000 (36%) were called active. Inconclusive results (about 18%) are left out. Rule as the data show it: active = normalized growth mostly below about 0.91 (no sharp cut-off); inconclusive = no clear call, values can overlap the other calls; inactive = mostly above about 0.92. The list shows a part of the results.

Test: chemical genetic growth profiling, strain panel (AID 1159580);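 also: tested at 20 µM; growth read once vehicle control cultures reached saturation at 30 °C; 1 = growth at the plate median or of vehicle wells; lower values mean less growth of the strain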
Details: growth OD

Measured: normalized growth

CC[C@@H](CO)NC(=O)[C@@H]1C=C2c3cccc4[nH]cc(c34)C[C@H]2N(C)C1
inactive: S. cerevisiae deletion strains, locus YKL009W, strain mrt4, stronger effect = lower value 0.999 | S. cerevisiae deletion strains, locus YKL068W, stronger effect = lower value 0.996 | S. cerevisiae deletion strains, locus YKL085W, strain MDH1 (second series), stronger effect = lower value 1.02 | S. cerevisiae deletion strains, locus YKL085W, strain MDH1, stronger effect = lower value 1.02 | S. cerevisiae deletion strains, locus YKL160W, strain elf1, stronger effect = lower value 0.982 | S. cerevisiae deletion strains, locus YKL190W, strain CNB1, stronger effect = lower value 0.997 | S. cerevisiae deletion strains, locus YKR001C, strain vps1, stronger effect = lower value 0.947 | S. cerevisiae deletion strains, locus YKR026C, strain gcn3, stronger effect = lower value 1 | S. cerevisiae deletion strains, locus YKR091W, strain srl3, stronger effect = lower value 0.997 | S. cerevisiae deletion strains, locus YLL001W, strain dnm1, stronger effect = lower value 0.982 | S. cerevisiae deletion strains, locus YLL026W, stronger effect = lower value 0.986 | S. cerevisiae deletion strains, locus YLL041C, strain sdh2, stronger effect = lower value 1 | S. cerevisiae deletion strains, locus YLR027C, strain aat2, stronger effect = lower value 0.993 | S. cerevisiae deletion strains, locus YLR039C, strain RIC1, stronger effect = lower value 1.04 | S. cerevisiae deletion strains, locus YLR058C, strain SHM2, stronger effect = lower value 0.989 | S. cerevisiae deletion strains, locus YLR102C, strain apc9, stronger effect = lower value 0.985 | S. cerevisiae deletion strains, locus YLR113W, strain HOG1, stronger effect = lower value 1.03 | S. cerevisiae deletion strains, locus YLR221C, strain rsa3, stronger effect = lower value 0.999 | S. cerevisiae deletion strains, locus YLR258W, strain gsy2, stronger effect = lower value 1 | S. cerevisiae deletion strains, locus YLR262C, strain YPT6 (second series), stronger effect = lower value 0.991 | S. cerevisiae deletion strains, locus YLR262C, strain YPT6, stronger effect = lower value 1.06 | S. cerevisiae deletion strains, locus YLR268W, strain sec22, stronger effect = lower value 0.985 | S. cerevisiae deletion strains, locus YLR320W, strain mms22, stronger effect = lower value 0.98 | S. cerevisiae deletion strains, locus YLR330W, strain CHS5, stronger effect = lower value 0.992 | S. cerevisiae deletion strains, locus YLR342W, strain FKS1 (second series), stronger effect = lower value 0.983 | S. cerevisiae deletion strains, locus YLR342W, strain FKS1, stronger effect = lower value 0.982 | S. cerevisiae deletion strains, locus YLR357W, strain rsc2, stronger effect = lower value 0.978 | S. cerevisiae deletion strains, locus YLR370C, strain arc18, stronger effect = lower value 1 | S. cerevisiae deletion strains, locus YLR371W, strain rom2, stronger effect = lower value 0.986 | S. cerevisiae deletion strains, locus YLR384C, strain iki3, stronger effect = lower value 0.997 | S. cerevisiae deletion strains, locus YLR418C, strain cdc73, stronger effect = lower value 0.926 | S. cerevisiae deletion strains, locus YML016C, strain PPZ1, stronger effect = lower value 0.978 | S. cerevisiae deletion strains, locus YML032C, strain rad52, stronger effect = lower value 0.971 | S. cerevisiae deletion strains, locus YML120C, strain ndi1, stronger effect = lower value 1.01 | S. cerevisiae deletion strains, locus YML124C, strain tub3, stronger effect = lower value 0.987 | S. cerevisiae deletion strains, locus YMR058W, strain fet3, stronger effect = lower value 0.99 | S. cerevisiae deletion strains, locus YMR078C, strain ctf18, stronger effect = lower value 0.996 | S. cerevisiae deletion strains, locus YMR125W, strain sto1, stronger effect = lower value 1.01 | S. cerevisiae deletion strains, locus YMR129W, stronger effect = lower value 1 | S. cerevisiae deletion strains, locus YMR205C, strain PFK2, stronger effect = lower value 0.993 | S. cerevisiae deletion strains, locus YMR223W, strain ubp8, stronger effect = lower value 0.961 | S. cerevisiae deletion strains, locus YMR231W, strain pep5, stronger effect = lower value 0.992 | S. cerevisiae deletion strains, locus YMR263W, strain SAP30, stronger effect = lower value 1.01 | S. cerevisiae deletion strains, locus YMR307W, strain GAS1, stronger effect = lower value 0.972 | S. cerevisiae deletion strains, locus YNL067W, strain RPL9B, stronger effect = lower value 1.04 | S. cerevisiae deletion strains, locus YNL071W, strain lat1, stronger effect = lower value 1 | S. cerevisiae deletion strains, locus YNL128W, strain TEP1, stronger effect = lower value 1.01 | S. cerevisiae deletion strains, locus YNL153C, strain GIM3, stronger effect = lower value 1.02 | S. cerevisiae deletion strains, locus YNL183C, strain NPR1, stronger effect = lower value 0.978 | S. cerevisiae deletion strains, locus YNL209W, strain ssb2, stronger effect = lower value 1 | S. cerevisiae deletion strains, locus YNL233W, strain BNI4, stronger effect = lower value 0.983 | S. cerevisiae deletion strains, locus YNL248C, strain rpa49, stronger effect = lower value 1 | S. cerevisiae deletion strains, locus YNL250W, strain rad50, stronger effect = lower value 0.978 | S. cerevisiae deletion strains, locus YNL271C, strain bni1, stronger effect = lower value 0.981 | S. cerevisiae deletion strains, locus YNL298W, strain CLA4, stronger effect = lower value 0.999 | S. cerevisiae deletion strains, locus YNL307C, strain MCK1, stronger effect = lower value 0.973 | S. cerevisiae deletion strains, locus YNL322C, strain KRE1 (second series), stronger effect = lower value 0.993 | S. cerevisiae deletion strains, locus YNL322C, strain KRE1, stronger effect = lower value 0.997 | S. cerevisiae deletion strains, locus YNR049C, strain mso1, stronger effect = lower value 0.999 | S. cerevisiae deletion strains, locus YNR052C, strain pop2, stronger effect = lower value 0.996 | S. cerevisiae deletion strains, locus YOL006C, strain TOP1, stronger effect = lower value 1.03 | S. cerevisiae deletion strains, locus YOL012C, strain htz1 0.998 | S. cerevisiae deletion strains, locus YOL147C, strain pex11, stronger effect = lower value 0.994 | S. cerevisiae deletion strains, locus YOR001W, strain rrp6, stronger effect = lower value 0.992 | S. cerevisiae deletion strains, locus YOR061W, strain CKA2, stronger effect = lower value 0.991 | S. cerevisiae deletion strains, locus YOR069W, strain VPS5, stronger effect = lower value 0.986 | S. cerevisiae deletion strains, locus YOR070C, strain gyp1, stronger effect = lower value 1 | S. cerevisiae deletion strains, locus YOR080W, strain dia2, stronger effect = lower value 0.994 | S. cerevisiae deletion strains, locus YOR083W, strain WHI5, stronger effect = lower value 0.963 | S. cerevisiae deletion strains, locus YOR106W, strain vam3, stronger effect = lower value 0.993 | S. cerevisiae deletion strains, locus YOR136W, strain idh2, stronger effect = lower value 0.986 | S. cerevisiae deletion strains, locus YOR144C, strain elg1, stronger effect = lower value 0.984 | S. cerevisiae deletion strains, locus YOR184W, strain ser1, stronger effect = lower value 0.966 | S. cerevisiae deletion strains, locus YOR231W, strain MKK1, stronger effect = lower value 1.03 | S. cerevisiae deletion strains, locus YOR265W, strain rbl2, stronger effect = lower value 1.01 | S. cerevisiae deletion strains, locus YOR270C, strain vph1, stronger effect = lower value 1.03 | S. cerevisiae deletion strains, locus YOR290C, strain snf2, stronger effect = lower value 1 | S. cerevisiae deletion strains, locus YOR316C, strain cot1, stronger effect = lower value 0.987 | S. cerevisiae deletion strains, locus YPL051W, strain arl3, stronger effect = lower value 0.992 | S. cerevisiae deletion strains, locus YPL055C, strain LGE1, stronger effect = lower value 1.07 | S. cerevisiae deletion strains, locus YPL078C, strain atp4, stronger effect = lower value 0.98 | S. cerevisiae deletion strains, locus YPL106C, strain sse1, stronger effect = lower value 0.981 | S. cerevisiae deletion strains, locus YPL240C, strain hsp82, stronger effect = lower value 0.995 | S. cerevisiae deletion strains, locus YPL241C, strain CIN2, stronger effect = lower value 0.997 | S. cerevisiae deletion strains, locus YPL256C, strain CLN2, stronger effect = lower value 1.1 | S. cerevisiae deletion strains, locus YPR119W, strain clb2, stronger effect = lower value 0.989 | S. cerevisiae deletion strains, locus YPR141C, strain kar3, stronger effect = lower value 0.992 | S. cerevisiae deletion strains, locus YPR163C, strain tif3, stronger effect = lower value 0.987 | S. cerevisiae deletion strains, locus YPR167C, strain met16, stronger effect = lower value 0.987 | S. cerevisiae deletion strains, strain wtn01, stronger effect = lower value 0.975 | S. cerevisiae strains, strain wild type, stronger effect = lower value 0.982
